# Data as given in the supplement of paper PMC10338343.
# ± gives the standard deviation.
# System: MILI (PIWIL2) piRISC loaded with piRNA #1 (26 nt)
# Test: pre-steady-state target cleavage rate (min^-1); guide: piRNA #1 5'p-UGAGGUAGUAGGUUGUAUAGUAUCCA; MIWI and MILI are mouse PIWI proteins and EfPiwi is from a freshwater sponge; tags in brackets are library labels; higher = faster piRNA-guided slicing of the target
# Conditions: auxiliary factor: 500 nM mouse GTSF1
# How it was run: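 The pre-steady-state cleavage rate was obtained by Cleave-'n-Seq with a burst-and-steady-state fit. A transcribed, DNA-blocked target RNA library (0.1 nM) was mixed with 1 nM active affinity-purified piRISC carrying one synthetic guide, with or without 500 nM GTSF1 partner protein, in HEPES–potassium acetate buffer at 33 °C for 0–8 or 0–960 min. Uncleaved targets were sequenced and normalised to depth and to weakly complementary targets, with three trials pooled and k3 capped at 0.0001 min^-1.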
row,Sequence,pre-steady-state target cleavage rate
1,GGAGACCAUACUAUACAACCUACUUACCUCA,0.175 ± 0.017
2,GGAGACCUAUCUAUAUCAACCUACUACCUCA,0.00847 ± 0.0035
3,GGAGACCUAACAAUACAACCUACUACGUCA,0.023 ± 0.0089
4,GGAGACCUAUCUAUACUAGCUACUACCUCA,0.0865 ± 0.011
5,GGAGACCUAUGAUAACAACCCACUACCUCA,0.00347 ± 0.0029
6,GGAGACCUUACUAUACAACCUACUAGCACA,0.0607 ± 0.017
7,GGAGUGGAUAGUAUACAACCUACAACCUCA,0.0845 ± 0.011
8,GGAGAGGAUAGAAUACAACCUACUACCUCA,0.096 ± 0.01
9,GGAGACCAUACUAUACAAGCUACUAGCUCA,0.0756 ± 0.022
10,GGAGACCUAUCUAUACAACCUACUAUCCUCA,0.193 ± 0.023
11,GGAGACCUAACUAUACUACCUACUAGCUCA,0.0708 ± 0.021
12,GGAGACCUAUGAAUACGACCUACUACCUCA,0.00583 ± 0.0037
13,GGAGACCUUACUAUACAACCUACAACGUCA,0.0109 ± 0.0043
14,GGAGACCUAUGUAUACGACCUACUACCUCA,0.0178 ± 0.0033
15,GGAGACCUAUGUAUACAACCUACUACGACA,0.0279 ± 0.0061
16,GGAGACCUUUCUAUUCAACCUACUACCUCA,0.0926 ± 0.012

row,Sequence,pre-steady-state target cleavage rate
1,GGAGACCUAUCUAUACAACCUAAUACCUCA,0.0234 ± 0.0057
2,GGAGUGGAAACUAUAGAACCUACUACCUCA,0.204 ± 0.014
3,GGAGUGGAUACUUUACAACCUACUACCACA,0.0946 ± 0.011
4,GGAGUGGAUACUAUUCAACCAACUACCUCA,0.0045 ± 0.002
5,GGAGACCUAUGAUAUGUUCCUACUCCUCA,< 0.0001
6,GGAGAGGAUACUAUAGUUCCUACUACCUCA,0.18 ± 0.015
7,GGAGACCUAUGUAUUCUACCUACUACCUCA,0.0111 ± 0.0026
8,GGAGACCUAUGAUAACAACCUACCUACCUCA,0.00593 ± 0.003
9,GGAGACCUAUGAUAUGUUCCUCCUACCUCA,< 0.0001
10,GGAGACCUAUGAUAUGUUUCUACUACCUCA,< 0.0001
11,GGAGACGUUACAAUACAACCUACUACCUCA,0.163 ± 0.015
12,GGAGACCUAACUAUAGAACCUACUACCUGA,0.0124 ± 0.008
13,GGAGACCAUACUAAACAACCUUCUACCUCA,0.00805 ± 0.0035
14,GGAGACCUAUCAAUACAACCUACAACCUCA,0.0677 ± 0.015
15,GGAGACCUAUGAUAACAACCUACUACCGCA,0.00318 ± 0.003
